# Laboratory results published in PubChem BioAssay (EPA / NIEHS).
# “And” between values parts separate entries of the source, which are not always exact repeats. Equal values may be shown once. The source holds several records for some structures; these can differ, active in one and inactive in another. The source made the active and inactive calls. The calls were made as follows: active = hit-call score of the fitted dose curve at least 0.9, where 1 is the maximum; inactive = score below 0.9.
# Assays:
# [1] = ATG_E_Box_CIS: Attagene CIS-FACTORIAL HepG2 Assay for human Enhancer Box (E-box) (AID 2282936); settings: HepG2 E-box cis-reporter transcription, actives raise or lower the signal
# How it was run: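 Multiplexed CIS reporter system in transiently transfected HepG2 cells measures native transcription factor activity. Reporter RNA after 24 h exposure is profiled by RT-PCR-capillary electrophoresis.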
# [2] = ATG_M_61_CIS: Attagene CIS-FACTORIAL HepG2 Assay for M61 Transcription Factor (Internal Marker) (AID 2282937); settings: HepG2 Attagene CIS-FACTORIAL M61 internal marker reporter; actives raise or lower the signal
# How it was run: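 Using transiently transfected HepG2 liver cells, reporter transcript levels were assessed 24 h post-dosing by RT-PCR and capillary electrophoresis. Changes in either direction were fitted relative to DMSO controls.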
# [3] = ATG_EGR_CIS: Attagene CIS-FACTORIAL HepG2 Assay for human Early Growth Response 1 (EGR1) (AID 2282938); settings: HepG2 Attagene CIS-FACTORIAL EGR reporter mRNA; actives raise or lower the signal
# How it was run: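 Fluorescent capillary-electrophoresis signal of reporter cDNA fragments serves as read-out. HepG2 cells bear transiently transfected cis-promoter reporter units and are exposed 24 h; gain- or loss-of-signal is fitted against DMSO.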
# [4] = ATG_M_19_CIS: Attagene CIS-FACTORIAL HepG2 Assay for M19 Transcription Factor (Internal Marker) (AID 2282939); settings: HepG2 Attagene CIS-FACTORIAL M19 internal marker reporter; actives raise or lower the signal
# How it was run: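 Transfect HepG2 with MRTU reporter library → dose chemical, 24 h → isolate total RNA, reverse-transcribe with oligo(dT) → PCR, 6-FAM label, HpaI cut (2 h, 37 C) → capillary electrophoresis. Bidirectional fit vs DMSO.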
# [5] = ATG_ERE_CIS: Attagene CIS-FACTORIAL HepG2 Assay for Estrogen Response Element (ERE) (AID 2282940); settings: HepG2 ERE cis-reporter, Attagene RNA transcript; actives raise or lower the signal
# How it was run: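 Transient MRTU transfection of human HepG2; cis-element promoters; 24 h dosing; total RNA → RT (oligo dT) → PCR → 6-FAM primer extension → HpaI digest → CE fluorescence. Bidirectional fit, DMSO baseline.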
# [6] = ATG_Ets_CIS: Attagene CIS-FACTORIAL HepG2 Assay for human Erythroblast Transformation Specific (ETS) (AID 2282941); settings: HepG2 ETS cis-reporter transcription, actives raise or lower the signal
# How it was run: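 Human HepG2 hepatoma cells were transiently transfected with promoter-driven reporter constructs and treated for 24 hours. Reporter transcripts were quantified by RT-PCR with fluorescent primer extension; bidirectional curve fitting used DMSO as reference.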
# [7] = target: Hepatocyte nuclear factor 3-beta (Homo sapiens) (UniProt Q9Y261); assay: ATG_FoxA2_CIS: Attagene CIS-FACTORIAL HepG2 Assay for human Forkhead box A2 (FOXA2) (AID 2282942); settings: HepG2 cis-reporter transcription factor activity, 24 h; actives raise or lower the signal
# Hepatocyte nuclear factor 3-beta (Homo sapiens), sequence (Q9Y261 whole entry, looked up, the tested form may be a part): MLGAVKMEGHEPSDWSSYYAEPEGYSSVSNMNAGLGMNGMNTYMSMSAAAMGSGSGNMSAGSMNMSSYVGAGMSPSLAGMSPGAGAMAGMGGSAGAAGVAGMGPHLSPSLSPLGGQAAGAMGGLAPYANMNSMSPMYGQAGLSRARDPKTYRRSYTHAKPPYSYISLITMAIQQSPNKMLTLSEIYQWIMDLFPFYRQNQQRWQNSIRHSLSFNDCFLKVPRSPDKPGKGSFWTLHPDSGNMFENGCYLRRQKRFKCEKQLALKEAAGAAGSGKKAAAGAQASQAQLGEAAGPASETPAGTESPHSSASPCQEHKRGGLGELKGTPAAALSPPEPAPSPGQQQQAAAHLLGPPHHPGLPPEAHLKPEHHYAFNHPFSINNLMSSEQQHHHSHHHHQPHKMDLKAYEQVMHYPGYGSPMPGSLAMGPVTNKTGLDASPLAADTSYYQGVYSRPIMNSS
# How it was run: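 Fluorescence signal of reporter cDNA fragments, separated by capillary electrophoresis, reflects endogenous transcription factor activity in transfected HepG2 after 24 h. Both increases and decreases fitted against DMSO.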
# [8] = ATG_FoxO_CIS: Attagene CIS-FACTORIAL HepG2 Assay for human Forkhead box O (FoxO) (AID 2282943); settings: HepG2 Attagene cis-reporter, FoxO element, mRNA; actives raise or lower the signal
# How it was run: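 HepG2 cells transiently transfected with cis-promoter-driven multiple reporter transcription units; 24 h after chemical dosing, reporter mRNA quantified by RT-PCR, fluorescent primer extension, HpaI digestion and capillary electrophoresis. Bidirectional fitting versus DMSO baseline.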
# [9] = ATG_GATA_CIS: Attagene CIS-FACTORIAL HepG2 Assay for human GATA Binding Protein (AID 2282944); settings: HepG2 GATA cis-element reporter, Attagene multiplex mRNA; actives raise or lower the signal
# How it was run: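 Transient MRTU transfection, HepG2, 24 h compound exposure. Total RNA → oligo(dT) RT → PCR → 6-FAM primer extension → HpaI cut → CE. Bidirectional fit vs DMSO.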
# [10] = ATG_GLI_CIS: Attagene CIS-FACTORIAL HepG2 Assay for human Zinc Finger Protein GLI1 (AID 2282945); settings: HepG2, Attagene cis-factorial reporter mRNA, GLI element; actives raise or lower the signal
# How it was run: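 HepG2 cells transiently transfected with cis-promoter multiplexed reporter units report endogenous transcription factor activity. After 24 h chemical exposure, reporter mRNA was quantified by RT-PCR, 6-FAM labelling, HpaI digestion and capillary electrophoresis, with bidirectional fitting against DMSO.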
# [11] = target: Bile acid receptor (Homo sapiens) (UniProt Q96RI1); assay: ATG_IR1_CIS: Attagene CIS-FACTORIAL HepG2 Assay for human Nuclear Receptor Subfamily 1 Group H Member 4 (NR1H4), IR1 submotif (AID 2282946); settings: IR1 reporter transcription, actives raise or lower the signal
# Bile acid receptor (Homo sapiens), sequence (Q96RI1 whole entry, looked up): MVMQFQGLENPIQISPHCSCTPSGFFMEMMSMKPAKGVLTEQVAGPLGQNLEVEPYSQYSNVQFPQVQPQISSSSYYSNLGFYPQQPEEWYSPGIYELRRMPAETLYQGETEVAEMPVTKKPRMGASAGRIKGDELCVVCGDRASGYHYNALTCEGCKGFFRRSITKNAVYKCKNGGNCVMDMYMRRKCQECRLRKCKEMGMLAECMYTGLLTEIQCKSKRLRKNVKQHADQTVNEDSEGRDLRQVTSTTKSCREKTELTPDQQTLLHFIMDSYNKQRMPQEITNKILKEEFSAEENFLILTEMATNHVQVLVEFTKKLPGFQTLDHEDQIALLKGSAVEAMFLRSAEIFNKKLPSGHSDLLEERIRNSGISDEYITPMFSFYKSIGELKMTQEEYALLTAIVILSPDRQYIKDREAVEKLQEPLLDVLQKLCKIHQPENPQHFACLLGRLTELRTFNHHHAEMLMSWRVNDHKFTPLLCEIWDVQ
# How it was run: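 Transient MRTU transfection, HepG2; 24 h dosing; RNA → RT-PCR → 6-FAM primer extension → HpaI digest → capillary electrophoresis fluorescence. Gain/loss of signal fitted relative to DMSO.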
# [12] = ATG_GRE_CIS: Attagene CIS-FACTORIAL HepG2 Assay for human Glucocorticoid Response Elements (GRE) (AID 2282947); settings: HepG2 GRE cis-reporter, Attagene multiplex mRNA; actives raise or lower the signal
# How it was run: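 Following 24 h chemical exposure of transiently transfected HepG2 cells, total RNA was reverse-transcribed and reporter cDNA amplified, fluorescently labelled and sized by capillary electrophoresis. Signal gain or loss was fitted relative to DMSO vehicle.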
# [13] = ATG_M_32_CIS: Attagene CIS-FACTORIAL HepG2 Assay for M32 Transcription Factor (Internal Marker) (AID 2282949); settings: HepG2 Attagene cis-factorial M32 reporter, mRNA; actives raise or lower the signal;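 also: background control marker of the multiplexed CIS panel rather than a real target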
# How it was run: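 Fluorescent capillary electrophoresis peaks of HpaI-digested, FAM-labelled RT-PCR reporter products give the signal. Source: transiently transfected human liver HepG2 cells, 24 h after chemical dosing; bidirectional fitting against DMSO.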
# [14] = ATG_M_06_CIS: Attagene CIS-FACTORIAL HepG2 Assay for M06 Transcription Factor (Internal Marker) (AID 2282950); settings: HepG2 Attagene CIS-FACTORIAL M06 internal marker reporter; actives raise or lower the signal
# How it was run: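 Read-out is fluorescence of labelled reporter cDNA fragments resolved by capillary electrophoresis after RT-PCR. Cells: HepG2 carrying transfected cis-promoter reporter units, treated 24 h. Gain or loss of signal fitted relative to DMSO.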
# [15] = target: Hepatocyte nuclear factor 6 (Homo sapiens) (UniProt Q9UBC0); assay: ATG_HNF6_CIS: Attagene CIS-FACTORIAL HepG2 Assay for human Hepatocyte Nuclear Factor 6 (HNF6) (AID 2282952); settings: HepG2 Attagene cis-factorial HNF6 reporter transcription; actives raise or lower the signal
# Hepatocyte nuclear factor 6 (Homo sapiens), sequence (Q9UBC0 whole entry, looked up): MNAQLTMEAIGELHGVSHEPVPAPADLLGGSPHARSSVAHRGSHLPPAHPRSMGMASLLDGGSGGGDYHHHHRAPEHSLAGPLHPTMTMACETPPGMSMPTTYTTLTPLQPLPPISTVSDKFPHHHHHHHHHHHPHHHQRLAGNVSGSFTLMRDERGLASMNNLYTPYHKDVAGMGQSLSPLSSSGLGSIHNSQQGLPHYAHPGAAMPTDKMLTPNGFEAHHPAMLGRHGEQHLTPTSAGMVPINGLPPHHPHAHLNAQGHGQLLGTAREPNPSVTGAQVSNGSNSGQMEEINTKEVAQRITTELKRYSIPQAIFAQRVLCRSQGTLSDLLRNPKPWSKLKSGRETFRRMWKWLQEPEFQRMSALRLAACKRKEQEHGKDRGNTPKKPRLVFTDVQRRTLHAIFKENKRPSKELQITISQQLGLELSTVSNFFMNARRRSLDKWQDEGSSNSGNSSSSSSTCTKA
# How it was run: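 Multiplexed mRNA reporter assay in transfected HepG2; 24 h dosing; RT-PCR plus capillary electrophoresis fluorescence; DMSO-referenced bidirectional curve fitting.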
# [16] = target: Heat shock factor protein 1 (Homo sapiens) (UniProt Q00613); assay: ATG_HSE_CIS: Attagene CIS-FACTORIAL HepG2 Assay for human Heat Shock Transcription Factor 1 (HSE) (AID 2282953); settings: HepG2 HSE cis-reporter, Attagene RNA transcription; actives raise or lower the signal
# Heat shock factor protein 1 (Homo sapiens), sequence (Q00613 whole entry, looked up): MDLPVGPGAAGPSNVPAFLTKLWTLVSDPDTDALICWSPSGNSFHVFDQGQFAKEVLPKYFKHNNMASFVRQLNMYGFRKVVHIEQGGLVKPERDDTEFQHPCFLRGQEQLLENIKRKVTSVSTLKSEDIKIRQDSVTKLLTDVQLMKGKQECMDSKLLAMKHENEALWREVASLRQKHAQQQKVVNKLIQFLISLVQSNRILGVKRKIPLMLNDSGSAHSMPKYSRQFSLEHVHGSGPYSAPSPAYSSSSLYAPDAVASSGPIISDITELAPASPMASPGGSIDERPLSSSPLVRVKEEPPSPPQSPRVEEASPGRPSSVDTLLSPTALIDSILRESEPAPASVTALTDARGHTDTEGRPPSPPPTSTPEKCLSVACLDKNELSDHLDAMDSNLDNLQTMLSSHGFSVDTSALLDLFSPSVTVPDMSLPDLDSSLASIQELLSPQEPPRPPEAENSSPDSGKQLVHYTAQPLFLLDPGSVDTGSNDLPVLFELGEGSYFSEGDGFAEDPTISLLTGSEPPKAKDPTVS
# How it was run: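 HepG2, transient MRTU transfection, cis-promoter reporters (endogenous TF activity). 24 h compound. RNA → oligo(dT) RT → PCR → 6-FAM primer extension → HpaI cut → CE. Bidirectional fit vs DMSO.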
# [17] = ATG_MRE_CIS: Attagene CIS-FACTORIAL HepG2 Assay for human Metal Responsive Element (MRE) (AID 2282954); settings: HepG2 MRE cis-reporter transcription, Attagene multiplex; actives raise or lower the signal
# How it was run: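 Step one: transfect HepG2 with cis-regulated reporter units. Step two: dose 24 h. Step three: isolate RNA, RT-PCR, 6-FAM label, HpaI digest, capillary electrophoresis. Fit bidirectionally to DMSO.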
# [18] = ATG_PBREM_CIS: Attagene CIS-FACTORIAL HepG2 Assay for human Phenobarbital-responsive Enhancer Module (PBREM) (AID 2282955); settings: HepG2 PBREM cis-reporter, Attagene multiplexed transcription; actives raise or lower the signal
# How it was run: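 Readout: reporter mRNA, fluorescent RT-PCR fragments separated by capillary electrophoresis. System: HepG2 transiently transfected with cis-regulated reporter units. Exposure: 24 h. Analysis: bidirectional, DMSO baseline.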
# [19] = target: Hypoxia-inducible factor 1-alpha (Homo sapiens) (UniProt Q16665); assay: ATG_HIF1a_CIS: Attagene CIS-FACTORIAL HepG2 Assay for human Hypoxia Inducible Factor 1 (HIF1A) (AID 2282951); settings: HepG2 Attagene cis-factorial HIF1a reporter transcription; actives raise or lower the signal
# Hypoxia-inducible factor 1-alpha (Homo sapiens), sequence (Q16665 whole entry, looked up): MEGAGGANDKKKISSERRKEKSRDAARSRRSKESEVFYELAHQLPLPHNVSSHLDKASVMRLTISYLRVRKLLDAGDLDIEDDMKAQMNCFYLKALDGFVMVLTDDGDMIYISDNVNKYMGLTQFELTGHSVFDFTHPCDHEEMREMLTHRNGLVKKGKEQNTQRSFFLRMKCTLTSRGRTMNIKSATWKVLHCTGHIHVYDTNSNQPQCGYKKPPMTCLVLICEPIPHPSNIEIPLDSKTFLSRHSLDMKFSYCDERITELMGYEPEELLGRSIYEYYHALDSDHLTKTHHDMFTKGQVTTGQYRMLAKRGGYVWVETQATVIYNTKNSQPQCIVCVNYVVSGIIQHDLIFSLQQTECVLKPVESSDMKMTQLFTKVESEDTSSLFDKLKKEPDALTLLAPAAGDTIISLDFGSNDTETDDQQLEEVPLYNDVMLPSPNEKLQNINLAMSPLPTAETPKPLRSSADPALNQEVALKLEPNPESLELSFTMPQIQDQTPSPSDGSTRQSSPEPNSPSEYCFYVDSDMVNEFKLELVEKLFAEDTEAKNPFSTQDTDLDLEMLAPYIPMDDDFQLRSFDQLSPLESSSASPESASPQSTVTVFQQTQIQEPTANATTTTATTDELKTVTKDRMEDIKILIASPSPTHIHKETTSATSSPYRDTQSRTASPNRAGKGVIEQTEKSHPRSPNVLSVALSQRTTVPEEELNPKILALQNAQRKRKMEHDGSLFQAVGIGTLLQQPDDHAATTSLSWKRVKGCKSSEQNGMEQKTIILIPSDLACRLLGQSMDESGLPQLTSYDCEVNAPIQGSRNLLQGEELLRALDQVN
# How it was run: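 Endogenous-TF cis reporter readout, human HepG2 cells, 24 h incubation; mRNA detected via RT-PCR and capillary electrophoresis fluorescence; DMSO-normalised bidirectional fitting.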
# [20] = ATG_ISRE_CIS: Attagene CIS-FACTORIAL HepG2 Assay for human Interferon Regulatory Factor 1 (IRF1) binding to an Interferon-Stimulated Response Element (ISRE) (AID 2282948); settings: HepG2 ISRE cis-reporter (Attagene), mRNA transcription readout; actives raise or lower the signal
# How it was run: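 Cell-based cis-reporter assay; HepG2; 24 h exposure; reporter mRNA by RT-PCR plus capillary electrophoresis fluorescence; activity in either direction scored relative to DMSO.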
structure (smiles),measurement,setting,value
CC1=C2C[C@H]3[C@@H](CC=C4C[C@@H](O)CC[C@@]43C)[C@@H]2CC[C@]12O[C@@H]1C[C@H](C)CN[C@H]1[C@H]2C,outcome,[1],inactive
same,outcome,[2],inactive
same,outcome,[3],inactive
same,outcome,[4],inactive
same,outcome,[5],inactive
same,outcome,[6],inactive
same,AC50,[7],13 µM (active)
same,outcome,[8],inactive
same,outcome,[9],inactive
same,outcome,[10],inactive
same,AC50,[11],8.12 µM (active)
same,outcome,[12],inactive
same,outcome,[13],inactive
same,outcome,[14],inactive
same,outcome,[15],inactive
same,outcome,[16],inactive
same,AC50,[17],16.1 µM (active)
same,outcome,[18],inactive
C=CC(=O)NCNC(=O)C=C,outcome,[1],inactive
same,outcome,[2],inactive
same,outcome,[3],inactive
same,outcome,[4],inactive
same,outcome,[5],inactive
same,outcome,[6],inactive
same,outcome,[7],inactive
same,outcome,[8],inactive
same,outcome,[9],inactive
same,outcome,[10],inactive
same,outcome,[12],inactive
same,outcome,[13],inactive
same,outcome,[14],inactive
same,outcome,[19],inactive
same,outcome,[15],inactive
same,outcome,[16],inactive
same,outcome,[17],inactive
same,outcome,[18],inactive
Cc1cc2c3c(c1)C(c1ccccc1)=N[C@@H](NC(=O)c1ccncc1)C(=O)N3CC2,outcome,[1],inactive
same,outcome,[2],inactive
same,AC50,[3],42.8 µM (active)
same,outcome,[4],inactive
same,outcome,[5],inactive
same,AC50,[6],153 µM (active)
same,outcome,[7],inactive
same,outcome,[8],inactive
same,outcome,[9],inactive
same,outcome,[10],inactive
same,outcome,[11],inactive
same,AC50,[20],102 µM (active)
same,outcome,[13],inactive
same,outcome,[14],inactive
same,outcome,[15],inactive
same,outcome,[16],inactive
same,AC50,[17],77.1 µM (active)
same,AC50,[18],3.47 µM (active)
Oc1ccc(C(c2ccc(O)cc2)(C(F)(F)F)C(F)(F)F)cc1,outcome,[1],inactive
same,outcome,[2],inactive
same,AC50,[3],11.1 µM (active) and 16.5 µM (active)
same,outcome,[3],inactive
same,outcome,[4],inactive
same,AC50,[6],15.5 µM (active) and 17.5 µM (active)
same,outcome,[6],inactive
same,outcome,[7],inactive
same,outcome,[8],inactive
same,outcome,[9],inactive
same,outcome,[10],inactive
same,outcome,[12],inactive
same,outcome,[13],inactive
same,outcome,[14],inactive
same,outcome,[19],inactive
same,outcome,[15],inactive
same,AC50,[16],16.3 µM (active) [middle of 4 runs]
same,AC50,[17],16.2 µM (active) [middle of 4 runs]
same,outcome,[18],inactive
Nn1cnnc1,outcome,[1],inactive
same,outcome,[2],inactive
same,outcome,[3],inactive
same,outcome,[4],inactive
same,AC50,[5],39.5 µM (active)
same,outcome,[6],inactive
same,outcome,[7],inactive
same,outcome,[8],inactive
same,outcome,[9],inactive
same,outcome,[10],inactive
same,outcome,[12],inactive
same,outcome,[13],inactive
same,outcome,[14],inactive
same,outcome,[15],inactive
same,outcome,[16],inactive
same,outcome,[17],inactive
same,outcome,[18],inactive
CCOP(=S)(OCC)SCSC(C)(C)C,AC50,[1],1.86 µM (active)
same,outcome,[1],inactive
same,outcome,[2],inactive
same,outcome,[3],inactive
same,outcome,[4],inactive
same,outcome,[6],inactive
same,outcome,[7],inactive
same,outcome,[8],inactive
same,outcome,[9],inactive
same,outcome,[10],inactive
same,outcome,[13],inactive
same,outcome,[14],inactive
same,outcome,[15],inactive
same,outcome,[16],inactive
same,outcome,[17],inactive
same,outcome,[18],inactive
